Results from PubChem BioAssay (EPA / NIEHS).
Active and inactive are the calls of the source. The calls were made as follows: active = hit-call score of the fitted dose curve at least 0.9, where 1 is the maximum; inactive = score below 0.9.

Experiments:
[1] = ATG_CRE_CIS: Attagene CIS-FACTORIAL HepG2 Assay for human cAMP Responsive Element (CRE) binding protein 3 (AID 2282926); conditions: HepG2 CRE cis-reporter, Attagene multiplexed mRNA; actives raise or lower the signal
Method in brief: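 Assay format: transient reporter transfection of HepG2, 24 h treatment, total RNA isolation with DNase I step. Reporter abundance read by fluorescence after PCR and capillary separation; DMSO-normalised gain or loss fitting.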

[2] = molecular target: CCAAT/enhancer-binding protein beta (Homo sapiens) (UniProt P17676); assay: ATG_C_EBP_CIS: Attagene CIS-FACTORIAL HepG2 Assay for human CCAAT/Enhancer Binding Protein (C/EBP) beta (AID 2282927); conditions: HepG2 Attagene cis-factorial transcription factor reporter; actives raise or lower the signal
Sequence of CCAAT/enhancer-binding protein beta (Homo sapiens) (P17676 whole entry, looked up): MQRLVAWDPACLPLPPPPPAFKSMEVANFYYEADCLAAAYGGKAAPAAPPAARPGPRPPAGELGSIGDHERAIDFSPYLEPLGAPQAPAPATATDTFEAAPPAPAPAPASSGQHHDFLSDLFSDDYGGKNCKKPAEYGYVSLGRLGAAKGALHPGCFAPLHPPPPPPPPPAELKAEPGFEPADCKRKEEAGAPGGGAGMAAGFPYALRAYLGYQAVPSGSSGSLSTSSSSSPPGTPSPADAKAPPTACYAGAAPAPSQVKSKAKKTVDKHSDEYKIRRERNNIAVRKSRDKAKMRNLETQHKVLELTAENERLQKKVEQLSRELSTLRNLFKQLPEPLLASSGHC
Method in brief: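 RT-PCR/capillary electrophoresis fluorescence of reporter mRNA, 24 h post-dose, in HepG2 cells carrying transfected cis-promoter reporter units. Bidirectional curve fitting against DMSO baseline captures gain or loss of signal.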

[3] = ATG_DR4_LXR_CIS: Attagene CIS-FACTORIAL HepG2 Assay for human Liver X Receptor (LXR), DR4 submotif (AID 2282929); conditions: HepG2 Attagene DR4 cis-reporter, mRNA transcription; actives raise or lower the signal
Method in brief: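 Cells were transfected with multiple reporter transcription units, exposed to chemicals for 24 hours, then lysed for RNA. Reporter mRNA induction was measured by RT-PCR with capillary electrophoresis detection and fitted in both directions relative to DMSO.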

[4] = molecular target: Aryl hydrocarbon receptor (Homo sapiens) (UniProt P35869); assay: ATG_Ahr_CIS: Attagene CIS-FACTORIAL HepG2 Assay for human Aryl Hydrocarbon Receptor (Ahr) (AID 2282930); conditions: HepG2 AhR cis-factorial reporter transcription; actives raise or lower the signal
Sequence of Aryl hydrocarbon receptor (Homo sapiens) (P35869 whole entry, looked up): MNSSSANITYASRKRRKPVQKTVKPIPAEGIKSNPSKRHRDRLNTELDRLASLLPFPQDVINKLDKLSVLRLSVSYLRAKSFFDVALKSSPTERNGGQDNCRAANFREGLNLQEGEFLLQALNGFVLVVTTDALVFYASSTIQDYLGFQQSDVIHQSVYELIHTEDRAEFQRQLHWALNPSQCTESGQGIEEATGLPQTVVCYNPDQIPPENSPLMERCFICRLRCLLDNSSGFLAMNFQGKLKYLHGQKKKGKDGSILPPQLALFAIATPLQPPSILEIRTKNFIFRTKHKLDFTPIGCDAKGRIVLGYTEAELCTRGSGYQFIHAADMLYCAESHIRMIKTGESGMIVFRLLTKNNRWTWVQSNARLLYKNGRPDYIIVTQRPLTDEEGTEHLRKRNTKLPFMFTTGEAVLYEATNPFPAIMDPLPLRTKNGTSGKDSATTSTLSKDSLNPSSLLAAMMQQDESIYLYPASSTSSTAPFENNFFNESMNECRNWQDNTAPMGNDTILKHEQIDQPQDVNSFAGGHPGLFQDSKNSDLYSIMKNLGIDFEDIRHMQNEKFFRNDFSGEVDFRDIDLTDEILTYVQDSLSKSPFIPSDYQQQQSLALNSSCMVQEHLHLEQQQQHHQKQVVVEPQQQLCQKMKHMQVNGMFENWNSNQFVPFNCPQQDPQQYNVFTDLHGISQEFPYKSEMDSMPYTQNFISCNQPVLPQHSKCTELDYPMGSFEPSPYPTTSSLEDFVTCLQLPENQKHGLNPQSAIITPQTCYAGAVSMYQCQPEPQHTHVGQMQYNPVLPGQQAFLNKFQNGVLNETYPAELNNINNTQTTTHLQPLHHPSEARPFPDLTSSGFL
Method in brief: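 HepG2 cells transiently transfected with cis-element-driven multiplexed reporter transcription units; endogenous transcription factor activity measured as reporter mRNA 24 h after dosing. RT-PCR, 6-FAM labelling, HpaI digestion, capillary electrophoresis; bidirectional fitting versus DMSO baseline.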

[5] = ATG_AP_1_CIS: Attagene CIS-FACTORIAL HepG2 Assay for human Activator Protein 1 (AP-1) (AID 2282931); conditions: HepG2 Attagene cis-factorial AP-1 reporter mRNA; actives raise or lower the signal
Method in brief: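 Endogenous transcription-factor activity in human HepG2 liver cells is read through a cis-promoter reporter transcript, sampled 24 h after dosing. Detection uses RT-PCR with capillary electrophoresis; values come from bidirectional fitting relative to DMSO.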

[6] = ATG_AP_2_CIS: Attagene CIS-FACTORIAL HepG2 Assay for human Activator Protein 2 (AP-2) (AID 2282932); conditions: HepG2 AP-2 cis-reporter, Attagene transcription factor profiling; actives raise or lower the signal
Method in brief: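 Cells (HepG2) transfected with promoter-driven reporter constructs, treated 24 h. Total RNA reverse-transcribed, reporter cDNA PCR-amplified, FAM-labelled by primer extension, digested, resolved by capillary electrophoresis. Activity fitted both directions versus DMSO.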

[7] = ATG_BRE_CIS: Attagene CIS-FACTORIAL HepG2 Assay for human Bone Morphogenetic Protein (BMP) Response Element (BRE) (AID 2282933); conditions: HepG2 BMP response element reporter, Attagene transcription factor profiling; actives raise or lower the signal
Method in brief: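 Transient MRTU transfection of human HepG2 liver cells; 24 h compound treatment; total RNA isolated, reverse-transcribed, PCR-amplified, 6-FAM labelled, HpaI-cut, capillary electrophoresis. DMSO = negative control/baseline, bidirectional fit.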

[8] = molecular target: Transcription factor E2F1 (Homo sapiens) (UniProt Q01094); assay: ATG_E2F_CIS: Attagene CIS-FACTORIAL HepG2 Assay for human E2F Transcription Factor 1 (AID 2282935); conditions: HepG2 Attagene cis-reporter, E2F reporter RNA transcripts; actives raise or lower the signal
Sequence of Transcription factor E2F1 (Homo sapiens) (Q01094 whole entry, looked up): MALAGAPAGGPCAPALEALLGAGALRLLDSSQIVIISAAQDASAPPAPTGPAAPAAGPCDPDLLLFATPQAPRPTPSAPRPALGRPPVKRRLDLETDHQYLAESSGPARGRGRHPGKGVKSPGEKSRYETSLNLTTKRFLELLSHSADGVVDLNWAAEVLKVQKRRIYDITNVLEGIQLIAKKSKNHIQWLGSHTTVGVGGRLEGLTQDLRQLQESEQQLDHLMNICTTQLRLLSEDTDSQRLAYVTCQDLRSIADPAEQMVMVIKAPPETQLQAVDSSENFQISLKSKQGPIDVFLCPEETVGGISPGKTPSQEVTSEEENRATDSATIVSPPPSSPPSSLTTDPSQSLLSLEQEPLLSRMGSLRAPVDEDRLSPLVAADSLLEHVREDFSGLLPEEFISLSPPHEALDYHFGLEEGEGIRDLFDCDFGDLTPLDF
Method in brief: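 First, HepG2 cells were transfected with reporter transcription units. Next, they were dosed for 24 h. Then RNA was isolated, converted to cDNA, PCR-amplified, FAM-labeled, HpaI-digested and analyzed by capillary electrophoresis.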

[9] = ATG_E_Box_CIS: Attagene CIS-FACTORIAL HepG2 Assay for human Enhancer Box (E-box) (AID 2282936); conditions: HepG2 E-box cis-reporter transcription, actives raise or lower the signal
Method in brief: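 Endogenous transcription factor activity was sensed in human HepG2 liver cells through transfected cis-promoter reporter units. After 24 h of dosing, total RNA was reverse-transcribed and reporter cDNA resolved by capillary electrophoresis.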

[10] = ATG_M_61_CIS: Attagene CIS-FACTORIAL HepG2 Assay for M61 Transcription Factor (Internal Marker) (AID 2282937); conditions: HepG2 Attagene CIS-FACTORIAL M61 internal marker reporter; actives raise or lower the signal
Method in brief: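 Cells were transfected with reporter units under cis-regulatory promoters, treated with chemicals for 24 h, then lysed for RNA. Reporter transcripts were quantified by RT-PCR and capillary electrophoresis, and activity was fitted bidirectionally against DMSO.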

[11] = ATG_EGR_CIS: Attagene CIS-FACTORIAL HepG2 Assay for human Early Growth Response 1 (EGR1) (AID 2282938); conditions: HepG2 Attagene CIS-FACTORIAL EGR reporter mRNA; actives raise or lower the signal
Method in brief: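 Endogenous TF activity in HepG2 liver cells was gauged through cis-promoter reporter constructs transiently transfected. After 24 h dosing, reporter mRNA was quantified by RT-PCR and capillary electrophoresis, and curves fitted in both directions versus DMSO.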

[12] = ATG_Ets_CIS: Attagene CIS-FACTORIAL HepG2 Assay for human Erythroblast Transformation Specific (ETS) (AID 2282941); conditions: HepG2 ETS cis-reporter transcription, actives raise or lower the signal
Method in brief: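 Multiplexed reporter transcript profiling: HepG2, 24 h treatment, total RNA to cDNA, PCR, 6-FAM labelling, HpaI cut, capillary electrophoresis. Gain- or loss-of-signal fitted against DMSO.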

[13] = molecular target: Hepatocyte nuclear factor 3-beta (Homo sapiens) (UniProt Q9Y261); assay: ATG_FoxA2_CIS: Attagene CIS-FACTORIAL HepG2 Assay for human Forkhead box A2 (FOXA2) (AID 2282942); conditions: HepG2 cis-reporter transcription factor activity, 24 h; actives raise or lower the signal
Sequence of Hepatocyte nuclear factor 3-beta (Homo sapiens) (Q9Y261 whole entry, looked up): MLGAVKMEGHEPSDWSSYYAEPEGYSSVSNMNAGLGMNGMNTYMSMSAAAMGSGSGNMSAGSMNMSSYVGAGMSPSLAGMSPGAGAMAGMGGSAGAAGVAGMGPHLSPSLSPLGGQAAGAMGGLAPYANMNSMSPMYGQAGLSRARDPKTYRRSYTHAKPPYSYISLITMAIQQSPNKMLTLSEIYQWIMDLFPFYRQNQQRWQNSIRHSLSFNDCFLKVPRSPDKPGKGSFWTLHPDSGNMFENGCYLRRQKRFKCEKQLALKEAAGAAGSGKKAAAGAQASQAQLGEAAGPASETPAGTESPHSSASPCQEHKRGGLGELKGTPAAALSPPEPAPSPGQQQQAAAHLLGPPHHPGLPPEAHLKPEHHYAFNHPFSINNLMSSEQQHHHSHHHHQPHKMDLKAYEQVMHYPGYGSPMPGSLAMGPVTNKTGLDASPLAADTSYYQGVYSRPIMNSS
Method in brief: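 Endogenous transcription factor activity was read in HepG2 cells carrying transiently transfected cis-promoter reporter units. After 24 h dosing, reporter mRNA was quantified by RT-PCR and capillary electrophoresis, and values fitted bidirectionally versus DMSO.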

[14] = ATG_FoxO_CIS: Attagene CIS-FACTORIAL HepG2 Assay for human Forkhead box O (FoxO) (AID 2282943); conditions: HepG2 Attagene cis-reporter, FoxO element, mRNA; actives raise or lower the signal
Method in brief: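 HepG2 cells transiently transfected with cis-promoter-driven multiple reporter transcription units; 24 h after chemical dosing, reporter mRNA quantified by RT-PCR, fluorescent primer extension, HpaI digestion and capillary electrophoresis. Bidirectional fitting versus DMSO baseline.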

[15] = ATG_GATA_CIS: Attagene CIS-FACTORIAL HepG2 Assay for human GATA Binding Protein (AID 2282944); conditions: HepG2 GATA cis-element reporter, Attagene multiplex mRNA; actives raise or lower the signal
Method in brief: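 Transient MRTU transfection, HepG2, 24 h compound exposure. Total RNA → oligo(dT) RT → PCR → 6-FAM primer extension → HpaI cut → CE. Bidirectional fit vs DMSO.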

[16] = ATG_GLI_CIS: Attagene CIS-FACTORIAL HepG2 Assay for human Zinc Finger Protein GLI1 (AID 2282945); conditions: HepG2, Attagene cis-factorial reporter mRNA, GLI element; actives raise or lower the signal
Method in brief: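 HepG2 cells transiently transfected with cis-promoter multiplexed reporter units report endogenous transcription factor activity. After 24 h chemical exposure, reporter mRNA was quantified by RT-PCR, 6-FAM labelling, HpaI digestion and capillary electrophoresis, with bidirectional fitting against DMSO.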

[17] = molecular target: Retinoic acid receptor alpha (Homo sapiens) (UniProt P10276); assay: ATG_DR5_RAR_CIS: Attagene CIS-FACTORIAL HepG2 Assay for human Retinoic Acid Receptor Alpha (RARE), DR5 submotif (AID 2282934); conditions: HepG2 Attagene cis-factorial RARE DR5 reporter, mRNA; actives raise or lower the signal
Sequence of Retinoic acid receptor alpha (Homo sapiens) (P10276 whole entry, looked up): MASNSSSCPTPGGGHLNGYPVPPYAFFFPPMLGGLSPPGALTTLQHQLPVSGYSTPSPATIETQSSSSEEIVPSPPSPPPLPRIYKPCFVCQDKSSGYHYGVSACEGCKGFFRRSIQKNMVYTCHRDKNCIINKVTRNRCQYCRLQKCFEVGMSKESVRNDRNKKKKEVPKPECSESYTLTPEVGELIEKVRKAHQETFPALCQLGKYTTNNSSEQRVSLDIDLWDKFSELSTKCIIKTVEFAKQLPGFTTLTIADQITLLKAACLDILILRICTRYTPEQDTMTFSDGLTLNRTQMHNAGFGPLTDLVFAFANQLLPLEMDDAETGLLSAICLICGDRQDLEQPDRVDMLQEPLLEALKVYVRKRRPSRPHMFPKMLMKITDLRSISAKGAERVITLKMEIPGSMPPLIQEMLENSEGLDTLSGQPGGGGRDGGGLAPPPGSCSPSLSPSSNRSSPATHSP
Method in brief: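 HepG2 cells transiently transfected with multiplexed reporter units under cis (DR5 RARE) promoters, so endogenous transcription factor activity is measured. After 24 h compound exposure, reporter mRNA is quantified by RT-PCR with fluorescent labelling and capillary electrophoresis; bidirectional fitting versus DMSO.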

[18] = ATG_M_19_CIS: Attagene CIS-FACTORIAL HepG2 Assay for M19 Transcription Factor (Internal Marker) (AID 2282939); conditions: HepG2 Attagene CIS-FACTORIAL M19 internal marker reporter; actives raise or lower the signal
Method in brief: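 Transfect HepG2 with MRTU reporter library → dose chemical, 24 h → isolate total RNA, reverse-transcribe with oligo(dT) → PCR, 6-FAM label, HpaI cut (2 h, 37 C) → capillary electrophoresis. Bidirectional fit vs DMSO.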

[19] = ATG_ERE_CIS: Attagene CIS-FACTORIAL HepG2 Assay for Estrogen Response Element (ERE) (AID 2282940); conditions: HepG2 ERE cis-reporter, Attagene RNA transcript; actives raise or lower the signal
Method in brief: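 Transient MRTU transfection of human HepG2; cis-element promoters; 24 h dosing; total RNA → RT (oligo dT) → PCR → 6-FAM primer extension → HpaI digest → CE fluorescence. Bidirectional fit, DMSO baseline.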

Measured: AC50

C=CC(=O)OCCn1c(=O)n(CCOC(=O)C=C)c(=O)n(CCOC(=O)C=C)c1=O
active: [3] 16.5 µM | [4] 3.42 µM | [5] 53.6 µM | [6] 20 µM | [9] 18.9 µM | [11] 11.2 µM | [13] 52.4 µM
not listed: [17] | [18] | [19]
inactive: all other assays above

O=c1cc(-c2ccccc2)oc2cc(O)cc(O)c12
active: [3] 7.76 µM | [4] 5.85 µM | [9] 25.9 µM
not listed: [12] | [19]
inactive: all other assays above

CCCc1ccccc1O
active: [4] 23.9 µM
not listed: [5] | [7] | [14] | [17] | [19]
inactive: all other assays above

COc1nc(C)nc(N)n1
not listed: [17]
inactive: all other assays above

CN1[C@@H]2CC(OC(=O)[C@H](CO)c3ccccc3)C[C@H]1[C@@H]1O[C@@H]12 (stereo partly specified)
not listed: [14] | [17]
inactive: all other assays above

CC(C)C[C@H]1C(=O)N2CCC[C@H]2[C@]2(O)O[C@](NC(=O)[C@@H]3C=C4c5cccc6[nH]c(Br)c(c56)C[C@H]4N(C)C3)(C(C)C)C(=O)N12
active: [3] 7.76 µM | [11] 1.65 µM
not listed: [13] | [19]
inactive: all other assays above

Nc1cc([N+](=O)[O-])ccc1O
inactive: [1] | [2] | [3] | [5] | [9] | [10] | [11] | [18] | [16]
active: [4] 100 µM

CSc1nc(NC2CC2)nc(NC(C)(C)C)n1
not listed: [5] | [13] | [19]
inactive: all other assays above

CO[Si](C)(OC)c1ccccc1
active: [4] 130 µM
not listed: [6] | [13] | [15] | [17]
inactive: all other assays above

O=C=NC1CCC(CC2CCC(N=C=O)CC2)CC1 (stereo unspecified)
inactive: [8] | [10] | [11] | [12] | [13] | [14] | [15]
active: [1] 28.4 µM | [2] 65.1 µM | [3] 179 µM | [4] 83.7 µM | [7] 41.7 µM | [9] 76.9 µM | [16] 174 µM

Sc1nc(S)nc(S)n1
not listed: [7] | [8] | [15] | [17] | [19]
inactive: all other assays above

Clc1nc(C(Cl)(Cl)Cl)c(Cl)c(Cl)c1Cl
active: [3] 18 µM | [4] 12.6 µM | [5] 28.8 µM | [12] 54.2 µM | [16] 55.8 µM
not listed: [8] | [15] | [17]
inactive: all other assays above

CCCCCCCCCOC(C)=O
not listed: [11] | [17] | [18]
inactive: all other assays above

NC(=O)NC1NC(=O)NC1=O (stereo unspecified)
not listed: [16] | [17] | [18] | [19]
inactive: all other assays above

c1ccc2sc(SN(C3CCCCC3)C3CCCCC3)nc2c1
active: [4] 49.1 µM
not listed: [5] | [16] | [17]
inactive: all other assays above

CC1(C)[C@@H]2CC[C@@]1(C)[C@H](O)C2
not listed: [17] | [19]
inactive: all other assays above

CC(C)=CCC[C@H](C)CC=O
not listed: [5] | [12] | [14] | [17] | [18] | [19]
inactive: all other assays above
